MARV entry inh = inhibitors of Marburg virus binding or cell entry. Marburg virus pseudotyped entry inhibition, cell reporter. 1.8% of 300,000 active. Potency, µM (series often up to 37.8 µM), most hits filed as inhibitors; calls by dose curve; tested in HEK293 cells
HCV inhibitor = blocks hepatitis C virus | Huh7.5.1 HCVcc-Cre infection, luciferase reporter, 44 h | AID 651820 | Potency, µM (series often up to 41.8 µM), hits mostly inhibitors | 3.4% of 340,000 active; active = well fitted inhibition curve with a large enough effect; inconclusive = small, poorly fitted or top-dose-only effect, or another doubt; inactive = no such curve, though single readings can be large or run the other way
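Whole-lifecycle infectious HCVcc-Cre system; cells 1,000/well, compound then virus (~0.5 moi) added 4 h after plating, 44 h culture. Luciferase read 15 sec following 15 min substrate incubation, room temp.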
SARS PLpro yeast = SARS-CoV PLP inhibition in yeast | AID 485353 | Potency, µM (series often up to 32.9 µM), actives largely listed as activators | 0.19% of 330,000 active | S. cerevisiae expressing SARS-CoV PLpro, growth rescue; calls by dose curve; note: nearly all actives have a fitted effect of over 55% in size
HCMV inh = blocks human cytomegalovirus replication; HFF cells, HCMV-luciferase reporter, 72 h; stronger effect = lower value; activity change, negative = inhibition, % at 57.5 µM; 4.5% of 410,000 active; in the data active = activity change below about -60%; inconclusive = no clear call, values can overlap the other calls; inactive = above about -39%
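Inhibition of viral replication was scored as loss of reporter luminescence in HFFs infected with HCMV-luciferase (MOI 1 PFU/cell) for 72 h; compounds tested at 2 doses, normalized to buffer and Salinomycin controls.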
Lassa entry inh = blocks Lassa virus binding to or entry into cells; Lassa virus pseudotype entry inhibition, cell reporter; Potency, µM (titrated, usually from 37.9 µM), actives largely listed as inhibitors; 1.2% of 300,000 active; AID 540256; calls by dose curve; tested in HEK293 cells; note: nearly all actives have a fitted effect of over 50% in size
FMDV inh = blocks foot and mouth disease virus; FMDV antiviral cell-based qHTS; Potency, µM (highest dose often 57.9 µM), actives largely listed as inhibitors; 1.2% of 410,000 active; AID 1159524; calls by dose curve; tested in HEK293T cells; note: read-out not given here; nearly all actives have a fitted effect of over 45% in size
Each line names hits and unclear results; the compound was inactive in the other large screens. In the library only some 8% were active in any assay of this set; here they are far more common.

CCCCCc1c(-c2ccc(Cl)cc2)ncn1CCc1ccccc1OC	HCMV inh -75 (no result: MARV entry inh, HCV inhibitor, SARS PLpro yeast, Lassa entry inh)
COC(=O)N[C@@H](c1ccc2ccccc2c1)C(C(C)=O)C(=O)OC (stereo partly specified)	none (no result: HCV inhibitor, SARS PLpro yeast, HCMV inh, Lassa entry inh, FMDV inh)
CC(C)NC(=O)NC(=O)CSc1nnc(COc2ccccc2F)n1C(C)C1CC2CCC1C2 (stereo unspecified)	MARV entry inh inconclusive, HCV inhibitor inconclusive, Lassa entry inh 18µM, FMDV inh 28µM
Cc1nn(Cc2ccccc2Cl)c(C)c1NC(=O)c1ccn(C)n1	none
Fc1ccc(COc2cccc(CNCc3ccncc3)c2)cc1	MARV entry inh 6.31µM, HCV inhibitor inconclusive, HCMV inh -71.1
COc1ccccc1C(=O)NCCC(=O)Nc1nc2ccccc2[nH]1	HCV inhibitor inconclusive
CN(CC(=O)Nc1ccc(Cl)cc1F)C1CCS(=O)(=O)C1 (stereo unspecified)	HCMV inh -100 (no result: MARV entry inh, Lassa entry inh)
COc1ccc(CCNC(=O)c2ccc3c(c2)N(Cc2ccccc2Cl)C(=O)c2ccccc2S3)cc1OC	HCMV inh inconclusive, Lassa entry inh inconclusive (no result: MARV entry inh, HCV inhibitor, SARS PLpro yeast)
COc1ccc(CN(C(=O)c2nsc(Cl)c2Cl)C(C(=O)NC2CCCC2)c2ccc(OC)cc2)cc1 (stereo unspecified)	MARV entry inh inconclusive, Lassa entry inh 21µM
Cc1cccc(N(Cc2ccccc2)C(=O)c2ccc(C)c(S(=O)(=O)N3CCOCC3)c2)c1	HCV inhibitor inconclusive, HCMV inh inconclusive (no result: MARV entry inh, Lassa entry inh)
CCn1c(=O)cc(OCC(=O)NCc2ccc(F)cc2Cl)c2ccccc21	none (no result: HCV inhibitor, SARS PLpro yeast)
Nc1nonc1-n1nnc(C(=O)N/N=C/c2cc(Br)ccc2O)c1CNc1ccccc1	MARV entry inh inconclusive, HCV inhibitor 10µM, SARS PLpro yeast inconclusive, HCMV inh -93, Lassa entry inh inconclusive
